# KDM5B inh = Primary screen for KDM5B Histone Demethylases FDH-coupled qHTS; KDM5B demethylase, FDH-coupled NADH fluorescence (FDH is formaldehyde dehydrogenase); Potency, µM (series often up to 57.7 µM), usual class: inhibitors; 220,000 compounds, 2.6% hits; AID 1347165, 2019; active = well fitted inhibition curve with a large enough effect; also: 0% is about no effect; nearly all actives have a fitted effect of over 70% in size
#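 Compound dilutions met 200 nM (final) KDM5BΔAP for 10 min at room temperature before substrate addition. The substrate mix held 12.5 µM H3K4me3 with cofactors 25 µM α-ketoglutarate and 50 µM Fe²⁺. NADH signal gain over 30 min defined activity.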
# * hit, by the source's call; i = inactive; ! = a repeat was not active. Many of the other results were omitted from the sample, so hits are more common in it than they were. Potency is read from the fitted curve at half-maximal effect.
SMILES,KDM5B inh
c1cnc2[nH]cc(-c3nc4ccncc4[nH]3)c2c1,35.5µM*!
O=C(/C=C/c1ccc(OCCCF)cc1)N1CCN(Cc2ccccc2)CC1,i
Cc1noc([C@@H]2C[C@H](NC(=O)Nc3ccccc3)CN2C)n1,i
CC(C)CCN1CCN(C(=O)c2cccc(C#N)c2)CC1,i
COCC(=O)N[C@@H]1CN(Cc2ccncc2)C[C@H]1CN(C)C,25.1µM*
O=C(Cc1cccc(F)c1)NCC1COc2ncncc2C(=O)N1Cc1ccccc1 (stereo not given),28.2µM*
CCOc1ccc(S(=O)(=O)N(CC(=O)Nc2ccc(OC)c(Cl)c2)c2ccccc2)cc1,i
CCC(=O)N1CCc2cc(Br)cc(S(=O)(=O)N3CCCC(C(=O)Nc4cccc(C)c4C)C3)c21 (stereo not given),i
Cc1ccc(NC(=O)CCc2ccnc(N3CCCC3)c2)c(C)c1,31.6µM*
CC1C(c2ccc(Cl)cc2)=[N+]([O-])C(C)(c2ccccc2)N1O (stereo not given),i
Cc1ccc(-c2nnc(SCc3cc(-c4ccco4)on3)o2)cc1,i
CCc1ccc(CNC(=O)CCC2CCN(S(=O)(=O)c3ccccc3)CC2)cc1,i
Cn1ncc(N2CCC(CNC(=O)CCN3CCCCC3=O)C2)cc1=O (stereo not given),i
CCOc1ccc(NC(=O)Cn2ccn3nc(-c4ccc(OC)c(OC)c4)cc3c2=O)cc1,i
CN(C(=O)c1ccc2nc(-c3ccc(F)cc3)cn2c1)C1CCOCC1,22.4µM*
COc1ccc(CN2CCC3OCCN(Cc4ccccc4)C(=O)C3C2)cn1 (stereo not given),i
CC(C)CN1CCNC(=O)C1CC(=O)NCCCN1CCCc2ccccc21 (stereo not given),i
Cc1ccc(NC(=O)Cn2ccn3nc4c(c3c2=O)CCCCC4)cc1C,i
CCOC(=O)c1sc(N)cc1C,i
Cc1onc(C(=O)N2C[C@@H](Oc3cccnc3)C[C@H]2C(N)=O)c1Cn1cccn1,i
CCOc1ccc2c3c(cccc13)C(=O)C=C2C,i
CCNC(=O)c1cc(-c2ccccc2)nc2ccccc12,i
O=C(CCC1CCCN(S(=O)(=O)c2ccc(F)cc2)C1)NC1CC1 (stereo not given),i
O=C(c1ccoc1)N1CCCC1c1nc(C2CCOCC2)no1 (stereo not given),i
COc1ccc(C2Cn3nnc(-c4nc(-c5ccccc5OC)no4)c3CO2)cc1 (stereo not given),28.2µM*
SMILES,KDM5B inh
CC(=O)N1CCN(c2cc(-c3ccc(Cl)cc3)nc3c(C)noc23)CC1,i
CCC(C(=O)NCc1ccc2c(c1)CCN2C(=O)c1ccc(F)cc1)c1ccccc1 (stereo not given),i
O=C(O)C[C@@H]1CCN(S(=O)(=O)c2ccc(F)cc2)C[C@@H]1CC1=NCCc2cc(F)ccc21,20µM*
COc1cc(C2CC(=O)Nc3nc(C)[nH]c(=O)c32)ccc1OCc1ccccc1C (stereo not given),i
O=C(O)CN(Cc1ccccc1)S(=O)(=O)c1cc(Cl)ccc1Cl,i
O=C(NC1Cc2ccccc2C1)c1ccccc1C1CCNC1 (stereo not given),i
O=C(NCc1ccc(-c2ncon2)cc1)[C@H]1CCC[C@@H](O)C1,i
O=C(N[C@@H]1CN(C(=O)c2ccc3ncccc3c2)CC[C@@H]1CO)C1CC1,i
CC(C)N1CC2CCC(C1)N2Cc1cccc(-c2ccc(F)cc2F)c1,i
O=C(NCc1cccs1)c1cc(Br)cn2ccnc12,39.8µM*
O=C(CCn1c(=O)c2cccn2c2cccnc21)Nc1ccccc1C(F)(F)F,i
COc1cc2nc(-c3cc4c(c(OC)c3)OCCNC4)cc(C)c2cc1OC,31.6µM*
COCCCNC(=O)CCc1ncc(-c2c(F)cccc2F)o1,i
O=C(c1ccccc1C(F)(F)F)N1CCc2nc3cc[nH]n3c(=O)c2C1,31.6µM*
C=CCNC(=O)[C@@H]1Cc2cn(Cc3c(C)noc3C)c3cccc(c23)[C@H](CC(C)C)N1,28.2µM*
CN(Cc1nc(-c2cccc(Cl)c2)no1)C1CCOCC1,i
COc1ccc(-c2nc(SCC(=O)N3CCC(C)CC3)n[nH]2)cc1,i
CCOc1ccc(OCC)c(N)c1,i
Fc1cccc(-n2nc(C3CCOC3)nc2CC2CC2)c1 (stereo not given),i
CCn1cnc2c1c(=O)n(CC(=O)NCC1CCCO1)c(=O)n2Cc1ccccc1 (stereo not given),i
COc1ccc(OCC(=O)Nc2nc(-c3ccc(Br)o3)ns2)cc1,i
O=c1c2nc(NCc3ccccc3)ccc2ncn1Cc1ccccn1,i
Cc1onc(-c2ccccc2)c1C(=O)N1CCN(S(=O)(=O)c2ccc(Cl)cc2)CC1,i
COc1ccc(CN2C=C(C(=O)OCc3noc(-c4ccc(OC)cc4)n3)C(C)=NS2(=O)=O)cc1,i
CCn1c(CO)nnc1C1CC(NC(=O)c2sccc2N)C1 (stereo not given),11.2µM*
SMILES,KDM5B inh
CN(C)C[C@@H]1CN(c2ncccn2)C[C@H]1NC(=O)Cc1ccccc1F,31.6µM*
Cc1cc(C(=O)NNC(=O)Nc2ccc(Cl)cc2)no1,i
Cc1cc(-c2ccc(C)c(S(=O)(=O)N3CCOc4ccc(Cl)cc43)c2)on1,i
O=C(O)c1cccc(Br)c1,i
O=C(NNC(=O)c1cc(C(F)(F)F)cc(C(F)(F)F)c1)c1ccc(Cl)cc1,i
CN1CCC2(C1)CN(CC1CCOCC1)c1ccc(C(=O)NCc3ccccc3)cc12 (stereo not given),39.8µM*
CN1C(=O)CC(C(=O)O)C12CCN(Cc1noc(C3CCCC3)n1)CC2 (stereo not given),i
Cc1ccc(NC(=O)Cn2ccn3nc4c(c3c2=O)CCCC4)cc1Cl,i
Fc1ccccc1CSc1nc2ccccc2nc1SCc1ccccc1F,i
COc1ccc(C(=O)N2CCC(n3cc(C(C)(C)C)nn3)CC2)c(OC)n1,i
CCOCCn1cnc(-c2ccccc2)c1-c1ccccc1OCC(N)=O,i
Cc1cc(C)c(CNC(=O)c2nc(-c3cnn(C)c3)cc3c2ccn3C)c(=O)[nH]1,22.4µM*
CC(C)c1noc(-c2ccn3c(CNC(=O)c4cccc(N(C)C)c4)nnc3c2)n1,28.2µM*
O=C(c1cccnc1OC1CCN(S(=O)(=O)Cc2ccccc2)C1)N1CCCCC1 (stereo not given),i
CCC(=O)NCc1csc(-c2cccs2)n1,i
Cc1ccc(NC(=O)N2CCCCC2c2nc(CCOCC3CC3)no2)cc1C (stereo not given),i
Cc1cc(NC(=O)C2CCCCC2)ccc1Br,i
CCCNC(=O)N(C1CCOCC1)C1CCN(C(=O)c2ccccn2)CC1,i
CC(=O)c1ccc(S(=O)(=O)NCCC(=O)N2CCN(CC(=O)Nc3cccc(F)c3)CC2)cc1,i
COc1cccc(CNC(=O)Cn2c(=O)cc(C)c3c(C)nn(C)c32)c1OC,i
CCNc1nccc(N2CCC(CC(=O)N(CC)CC)CC2)n1,i
CCN(CC)C(=O)CNC(=O)c1nn(-c2ccc(OC)c(Cl)c2)c(=O)c2ccccc12,i
COC(=O)c1nnn(CC(=O)Nc2ccc(Br)cc2F)c1C(=O)OC,i
CNC(=O)c1cc(-c2ccncc2)cc2c1OCCN2Cc1cccnc1,i
CN(C)[C@@H]1CN(C(=O)c2ccccc2OC(F)(F)F)C[C@H]1CO,i
